Screens (PubChem BioAssay)
hcDAF-12 act – activates DAF-12 receptor from parasite H. contortus | HEK293 hcDAF-12 lit1-tk-luc reporter, luminescence; 0% DMSO, 100% Δ7-dafachronic acid | activation, % at 6.8 µM | 370,000 compounds, 1.4% hits | AID 652067;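 active means activation above the mean of all tested compounds plus 3 SD, cut at about 5.5% in these data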
hgDAF12 agonist – hgDAF-12 agonism, primary luciferase screen. HEK293 GAL4-hgDAF12 UAS-luciferase reporter, agonist luminescence; normalized to butyrate control. activation, % at 6.8 µM. 370,000 compounds, 1.8% hits. AID 687014;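 active means activation above a cutoff set at the mean of all screened compounds plus 3 SD, cut at about 10% in these data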
DAX1 inh-1 – inhibitors of human orphan nuclear receptor DAX1 (NR0B1); P51843; HEK293 Gal4-DAX1 luciferase reporter, luminescence; inhibition, % at 6.75 µM; 340,000 compounds, 0.99% hits;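 active means inhibition above the mean over all tested compounds plus 3 SD, cut at about 4.2% in these data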;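 further: inhibition shows as a rise in luminescence from relieved DAX1 repression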
ssDAF-12 act – activators of S. stercoralis DAF-12 nuclear receptor; HEK293 ssDAF-12/GRIP1 lit1-tk-luc reporter, luminescence; % of 3 µM dafachronic acid response; activation, % at 6.8 µM; 370,000 compounds, 1% hits;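 active means activation above the mean over all tested compounds plus 3 SD, cut at about 0.9% in these data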
DAX1 inh-2 – blocks DAX1 repression of SF-1 activated StAR promoter. AID 652010. HEK293T StAR-luciferase reporter, SF-1/DAX-1 repression relief. 370,000 compounds, 1.1% hits. inhibition, % at 6.8 µM;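 active means inhibition above the mean over all tested compounds plus 3 SD, cut at about 3.6% in these data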;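 further: higher inhibition means more luminescence from relief of DAX-1 repression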
DAX1 conf – NR0B1 (human) inhibition, confirmation. 2,400 compounds, 87% hits. HEK293T StAR-promoter luciferase reporter, SF-1/DAX-1 repression. inhibition, % at 6.8 µM. shares compounds with DAX1 inh-2. AID 652134;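 active means inhibition above the average of every tested compound plus 3 SD, cut at about 3.8% in these data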;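 further: active compounds raise luminescence by relieving repression of the StAR reporter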
Target sequence (P51843 whole entry, looked up): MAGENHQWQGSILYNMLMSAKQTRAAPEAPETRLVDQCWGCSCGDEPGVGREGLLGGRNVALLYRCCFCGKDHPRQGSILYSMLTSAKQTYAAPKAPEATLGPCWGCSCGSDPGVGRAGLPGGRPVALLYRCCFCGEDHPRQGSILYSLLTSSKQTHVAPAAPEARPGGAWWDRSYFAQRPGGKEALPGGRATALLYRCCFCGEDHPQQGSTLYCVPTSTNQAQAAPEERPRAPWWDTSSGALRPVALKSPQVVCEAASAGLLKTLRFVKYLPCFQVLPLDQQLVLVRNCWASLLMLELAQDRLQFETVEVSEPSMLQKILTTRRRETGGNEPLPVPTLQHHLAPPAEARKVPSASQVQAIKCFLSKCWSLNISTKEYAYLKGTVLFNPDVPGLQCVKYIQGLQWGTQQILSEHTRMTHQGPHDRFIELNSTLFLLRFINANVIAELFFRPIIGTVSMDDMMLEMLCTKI
SF1 AF2mut Luc – counter-screen for DAX1 inhibitors: nonselective inhibitors with SF-1 AF2 mutant; shares compounds with DAX1 inh-2; HEK293 StAR-luciferase, luminescence; inhibition, % at 6.8 µM; 2,400 compounds, 78% hits; AID 652136;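 active means inhibition above the mean of all tested compounds plus 3 SD, cut at about 3% in these data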
LXRb hcDAF ctr – LXR-beta agonism as hcDAF-12 counter-screen; shares compounds with hcDAF-12 act; HEK293 Gal4-LXR tk-luc reporter, luminescence, 24 h; normalized: DMSO 0%, positive control 100%; activation, % at 6.8 µM; 3,400 tested, under 10 active;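 active means mean percent activation of the reporter above a cutoff set as the average over tested compounds plus their standard deviation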
hcDAF12 conf – hcDAF-12 agonism, confirmation assay | activation, % at 6.8 µM | HEK293 hcDAF-12 lit1-tk-luc reporter, luminescence; % of Δ7-dafachronic acid response | shares compounds with hcDAF-12 act | 3,400 compounds, 61% hits;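 active means mean activation across triplicate tests above the threshold derived from the earlier primary screen, cut at about 5.5% in these data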
hgDAF12 conf – hgDAF-12 agonism, confirmation assay; 3,300 compounds, 80% hits; HEK293 GAL4-hgDAF12 luciferase reporter, agonist mode; percent of butyrate response; shares compounds with hgDAF12 agonist; activation, % at 6.8 µM;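 active means mean activation over triplicate wells above the hit cutoff derived from the earlier primary screen, cut at about 11% in these data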
LXRb DAF12 ctr – counter-screen for DAF-12 agonists: agonists of human LXR-beta; activation, % at 6.8 µM; shares compounds with hgDAF12 agonist; HEK293 Gal4-LXR luciferase reporter, 24 h; AID 743051; 3,300 tested, under 10 active;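 active means mean activation of the triplicate above a set limit carried over from the primary screen, none filed active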
Large screens that a line does not name were inactive (follow-up assays come after a bar, where shown). This is a sample that favours compounds with a hit; in the whole collection about 4.1% have one here.

Cc1ccccc1NC(=O)OC1CCC12CCCCC2 (stereo not drawn)	none (no result: DAX1 inh-1)
CC(C)N1CCC(=NNC(=O)c2cccs2)CC1	hcDAF-12 act 6.1, hgDAF12 agonist 14.3, ssDAF-12 act 1.5, DAX1 inh-2 9.6 | DAX1 conf inactive | SF1 AF2mut Luc inactive | hgDAF12 conf inactive | LXRb DAF12 ctr inactive
Cc1cc(O)c(NC(=O)c2cccc([N+](=O)[O-])c2)cc1C	hcDAF-12 act 7.0, hgDAF12 agonist 17, ssDAF-12 act 2.5 | LXRb hcDAF ctr inactive | hcDAF12 conf 9.2 | hgDAF12 conf 11 | LXRb DAF12 ctr inactive
COc1ccc(-c2cc3c(nn2)-c2ccccc2C3=O)cc1	hcDAF-12 act 9.4, hgDAF12 agonist 12, ssDAF-12 act 2.4, DAX1 inh-2 4.5 | DAX1 conf inactive | SF1 AF2mut Luc inactive | LXRb hcDAF ctr inactive | hcDAF12 conf inactive
Cc1noc(C)c1C(C)C1=CCCCC1 (stereo not drawn)	none (no result: DAX1 inh-1)
CC1=CCC(C(=O)O)C(C(=O)Nc2ccc(-c3nc4ccc(C)cc4s3)cc2)C1 (stereo not drawn)	hcDAF-12 act 6.7, hgDAF12 agonist 13, ssDAF-12 act 1.9, DAX1 inh-2 6.1 | DAX1 conf inactive | SF1 AF2mut Luc inactive | LXRb hcDAF ctr inactive | hcDAF12 conf inactive | hgDAF12 conf inactive | LXRb DAF12 ctr inactive
C=CCN(Cc1ccccc1)C(C#CC(=C)C)Cc1ccccc1 (stereo not drawn)	none (no result: DAX1 inh-1)
N/C(=N\OC(=O)c1ccccc1Cl)c1cccnc1	hcDAF-12 act 9.7, hgDAF12 agonist 14.7, ssDAF-12 act 1.9 | LXRb hcDAF ctr inactive | hcDAF12 conf 6.4 | hgDAF12 conf 14.4 | LXRb DAF12 ctr inactive
CNC(=O)c1ccsc1NC(=O)c1sc2ccccc2c1Cl	none
CSc1ccc(Cl)c(C(=O)Nc2ccc(Cl)cn2)c1	none
Cc1cc(O)ccc1Nc1nc(-c2cccs2)cs1	hgDAF12 agonist 16.8, ssDAF-12 act 1.0, DAX1 inh-2 5.5 | DAX1 conf 9.3 | SF1 AF2mut Luc 4.7 | hgDAF12 conf 20.9 | LXRb DAF12 ctr inactive
O=C(NN=Cc1ccccc1O)C(O)c1ccccc1 (stereo not drawn)	none
Cc1cccc(OCC(=O)Nc2nnc(-c3ccco3)s2)c1	none
Cc1c(C(=O)NC2=NCCS2)oc2ccccc12	hcDAF-12 act 19, hgDAF12 agonist 14, ssDAF-12 act 2.7, DAX1 inh-2 5.3 | DAX1 conf 14 | SF1 AF2mut Luc 7.2 | LXRb hcDAF ctr inactive | hcDAF12 conf 21
Cc1ccc(Nc2n[nH]c(C)c2[N+](=O)[O-])cc1C	hcDAF-12 act 11, hgDAF12 agonist 19, ssDAF-12 act 1.0, DAX1 inh-2 4.4 | LXRb hcDAF ctr inactive | hcDAF12 conf 6.3 | hgDAF12 conf 22 | LXRb DAF12 ctr inactive
COc1ccc2nc(NC(=O)c3cccc(N4C(=O)CCC4=O)c3)sc2c1	none
